Assay results as given in the supplement of paper PMC8975748.
Counter-ions that a name gives are not always drawn. ± gives the standard deviation of the averaged measurements.

Columns and labels:
[1] = tested on: Saccharomyces cerevisiae BY4741 SeMeCo community; assay: mean cell size (pixel area) (pixels); higher = larger cells; conditions: 10 µM; 24 h; SM minimal medium
In short: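 Mean cell pixel area per well was measured in a four-plasmid fluorescent community of Saccharomyces cerevisiae BY4741, where every plasmid complements one auxotrophy and carries a fluorescent marker. Cells from an overnight preculture at OD600 = 1.0 were diluted to OD600 = 0.3 and dispensed at 70 µl into 384-well plates acoustically predosed with drug to a final 10 µM in SM medium. Incubation lasted 24 h, followed by paraformaldehyde fixation, automated confocal imaging and analysis in Harmony. Reported figures are averaged over 3 replicates. Same SeMeCo high-content imaging drug screen: Selleck FDA-approved drugs at 10 µM, 24 h in SM medium, 384-well plates, 3 replicates.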

[2] = tested on: Saccharomyces cerevisiae BY4741 SeMeCo community; assay: z-score of subpopulation abundance vs DMSO median, subpopulation auxotrophic for M; higher = larger share of this subpopulation than in DMSO controls; conditions: 10 µM; 24 h; SM minimal medium; subpopulation (auxotrophy): M
In short: (§1)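 Automated confocal microscopy of paraformaldehyde-fixed cells was used to follow a Saccharomyces cerevisiae BY4741 community carrying four plasmids, each restoring one auxotrophy and encoding a distinct fluorescent protein. The community was pre-grown overnight to OD600 1.0, diluted to 0.3, and added at 70 µl to 384-well plates acoustically predosed with library drugs (10 µM final) for 24 h of growth in minimal SM medium. Single-auxotroph fluorescent strains set thresholds and autofluorescence correction, and each subpopulation's abundance was scored as a z-score against the vehicle-well median.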

[3] = tested on: Saccharomyces cerevisiae BY4741 SeMeCo community; assay: z-score of subpopulation abundance vs DMSO median, subpopulation auxotrophic for L; higher = larger share of this subpopulation than in DMSO controls; conditions: 10 µM; 24 h; SM minimal medium; subpopulation (auxotrophy): L
In short: as §1

[4] = tested on: Saccharomyces cerevisiae BY4741 SeMeCo community; assay: z-score of subpopulation abundance vs DMSO median, subpopulation auxotrophic for U; higher = larger share of this subpopulation than in DMSO controls; conditions: 10 µM; 24 h; SM minimal medium; subpopulation (auxotrophy): U
In short: as §1

[5] = tested on: Saccharomyces cerevisiae BY4741 SeMeCo community; assay: z-score of subpopulation abundance vs DMSO median, subpopulation auxotrophic for H; higher = larger share of this subpopulation than in DMSO controls; conditions: 10 µM; 24 h; SM minimal medium; subpopulation (auxotrophy): H
In short: as §1

[6] = tested on: Saccharomyces cerevisiae BY4741 SeMeCo community; assay: z-score of subpopulation abundance vs DMSO median, subpopulation auxotrophic for LU; higher = larger share of this subpopulation than in DMSO controls; conditions: 10 µM; 24 h; SM minimal medium; subpopulation (auxotrophy): LU
In short: as §1

[7] = tested on: Saccharomyces cerevisiae BY4741 SeMeCo community; assay: z-score of subpopulation abundance vs DMSO median, subpopulation auxotrophic for LM; higher = larger share of this subpopulation than in DMSO controls; conditions: 10 µM; 24 h; SM minimal medium; subpopulation (auxotrophy): LM
In short: as §1

[8] = tested on: Saccharomyces cerevisiae BY4741 SeMeCo community; assay: z-score of subpopulation abundance vs DMSO median, subpopulation auxotrophic for HM; higher = larger share of this subpopulation than in DMSO controls; conditions: 10 µM; 24 h; SM minimal medium; subpopulation (auxotrophy): HM
In short: as §1

[9] = tested on: Saccharomyces cerevisiae BY4741 SeMeCo community; assay: z-score of subpopulation abundance vs DMSO median, subpopulation auxotrophic for HU; higher = larger share of this subpopulation than in DMSO controls; conditions: 10 µM; 24 h; SM minimal medium; subpopulation (auxotrophy): HU
In short: as §1

[10] = tested on: Saccharomyces cerevisiae BY4741 SeMeCo community; assay: z-score of subpopulation abundance vs DMSO median, subpopulation auxotrophic for UM; higher = larger share of this subpopulation than in DMSO controls; conditions: 10 µM; 24 h; SM minimal medium; subpopulation (auxotrophy): UM
In short: as §1

[11] = tested on: Saccharomyces cerevisiae BY4741 SeMeCo community; assay: z-score of subpopulation abundance vs DMSO median, subpopulation auxotrophic for HL; higher = larger share of this subpopulation than in DMSO controls; conditions: 10 µM; 24 h; SM minimal medium; subpopulation (auxotrophy): HL
In short: as §1

[12] = tested on: Saccharomyces cerevisiae BY4741 SeMeCo community; assay: z-score of subpopulation abundance vs DMSO median, subpopulation auxotrophic for HLM; higher = larger share of this subpopulation than in DMSO controls; conditions: 10 µM; 24 h; SM minimal medium; subpopulation (auxotrophy): HLM
In short: as §1

[13] = tested on: Saccharomyces cerevisiae BY4741 SeMeCo community; assay: z-score of subpopulation abundance vs DMSO median, subpopulation auxotrophic for HUM; higher = larger share of this subpopulation than in DMSO controls; conditions: 10 µM; 24 h; SM minimal medium; subpopulation (auxotrophy): HUM
In short: as §1

[14] = tested on: Saccharomyces cerevisiae BY4741 SeMeCo community; assay: z-score of subpopulation abundance vs DMSO median, subpopulation auxotrophic for LUM; higher = larger share of this subpopulation than in DMSO controls; conditions: 10 µM; 24 h; SM minimal medium; subpopulation (auxotrophy): LUM
In short: as §1

[15] = tested on: Saccharomyces cerevisiae BY4741 SeMeCo community; assay: z-score of subpopulation abundance vs DMSO median, subpopulation auxotrophic for HLUM; higher = larger share of this subpopulation than in DMSO controls; conditions: 10 µM; 24 h; SM minimal medium; subpopulation (auxotrophy): HLUM
In short: as §1

[16] = tested on: Saccharomyces cerevisiae BY4741 SeMeCo community; assay: z-score of prototroph abundance vs DMSO median; higher = larger share of this subpopulation than in DMSO controls; conditions: 10 µM; 24 h; SM minimal medium; subpopulation (auxotrophy): Prototroph
In short: as §1

SMILES	mean cell size [1]	z-score of subpopulation abundance [2]	z-score of subpopulation abundance [3]	z-score of subpopulation abundance [4]	z-score of subpopulation abundance [5]	z-score of subpopulation abundance [6]	z-score of subpopulation abundance [7]	z-score of subpopulation abundance [8]	z-score of subpopulation abundance [9]	z-score of subpopulation abundance [10]	z-score of subpopulation abundance [11]	z-score of subpopulation abundance [12]	z-score of subpopulation abundance [13]	z-score of subpopulation abundance [14]	z-score of subpopulation abundance [15]	z-score of prototroph abundance [16]
Cn1cc(C(=O)[C@@H]2CCc3[nH]cnc3C2)c2ccccc21 [Ramosetron Hydrochloride]	12.6 ± 0.16	0.56	-0.44	0.51	-0.29	0.85	0.12	0.78	-0.53	0.33	-0.22	1.18	-0.01	0.32	–	–
CN1[C@@H]2CC[C@H]1C[C@@H](OC(c1ccccc1)c1ccccc1)C2 [Benztropine mesylate]	12.38 ± 0.057	-0.66	0.17	-0.32	-0.75	-0.21	–	-0.56	–	-0.32	–	-0.44	-0.47	-0.36	-0.38	–
NCc1ccccc1CC(=O)N[C@@H]1C(=O)N2C(C(=O)O)=C(CSc3nnnn3CC(=O)O)CS[C@H]12 [Ceforanide]	12.09 ± 0.042	-0.21	2.29	-0.98	2.15	0.89	1.65	1.01	0.2	-0.41	2.92	0.46	0.56	2.06	–	-0.53
CO/N=C(\C(=O)N[C@@H]1C(=O)N2C(C(=O)OCOC(=O)C(C)(C)C)=C(/C=C\c3scnc3C)CS[C@H]12)c1csc(N)n1 [Cefditoren Pivoxil]	12.3 ± 0.23	0.2	1.38	-0.88	–	0.07	1.47	1.45	-0.64	-0.06	1.56	0.31	–	–	0.48	-0.6
C[n+]1ccccc1/C=N/O [Pralidoxime chloride]	11.9 ± 0.062	1.37	-0.96	1.25	-1.61	0.11	–	-0.08	0.45	1.18	-0.65	-0.4	0.39	0.34	-0.34	-0.28
O=C(c1ccc(F)cc1)C1CCN(CCn2c(=O)[nH]c3ccccc3c2=O)CC1 [Ketanserin]	12.33 ± 0.039	0.03	-0.47	0.03	-0.82	-0.66	–	-0.51	-0.13	-0.54	0.13	-0.05	-0.47	-0.27	0.5	0.15
COCCOC(=O)C1=C(C)NC(C)=C(C(=O)OC/C=C/c2ccccc2)C1c1cccc([N+](=O)[O-])c1 (centres undefined) [Cilnidipine]	12.3 ± 0.24	-1.14	0.77	-0.53	1.28	0.17	–	0.7	0.24	-0.33	0.94	-0.44	0.37	-0.1	-0.48	-0.13
CO[C@@]1(NC(=O)Cc2cccs2)C(=O)N2C(C(=O)O)=C(COC(N)=O)CS[C@@H]21 [Cefoxitin sodium]	12.5 ± 0.3	-0.16	-1.28	-0.18	-0.25	-0.8	-1.09	–	-0.94	–	-0.41	-0.9	–	-0.95	-0.41	1.38
O=C(O[C@H]1CN2CCC1CC2)N1CCc2ccccc2[C@@H]1c1ccccc1 [Solifenacin succinate]	12.1 ± 0.28	0.77	-0.16	0.4	-0.91	0.43	–	0	0.28	1.06	0.67	0.25	0.3	0.68	0.94	-0.49
CN(C)C[C@@H]1CCn2cc(c3ccccc32)C2=C(C(=O)NC2=O)c2cn(c3ccccc23)CCO1	–	-0.34	1.34	0.49	1.52	1.13	0.82	0.28	-0.03	-0.29	1.61	0.91	-0.43	0.63	0.34	-0.66
Clc1ccc(CCC(Cn2ccnc2)Sc2c(Cl)cccc2Cl)cc1 (centres undefined) [Butoconazole]	12.08 ± 0.019	-8.6	2.88	-0.41	36.2	-0.9	-2.25	1.61	–	0.29	31.6	27.1	5.14	–	32.1	-10
O=C1C(N(CO)C(=O)NCO)N(CO)C(=O)N1CO (centres undefined) [Diazolidinyl urea]	–	-1.49	0.77	-0.26	–	0.3	-0.49	-1.17	–	-0.82	-0.07	-0.27	-0.76	-0.16	0.51	1.06
CC[C@H]1OC(=O)[C@H](C)[C@@H](O[C@H]2C[C@@](C)(OC)[C@@H](O)[C@H](C)O2)[C@H](C)[C@@H](O[C@@H]2O[C@H](C)C[C@H](N(C)C)[C@H]2O)[C@](C)(O)C[C@@H](C)CN(C)[C@H](C)[C@@H](O)[C@]1(C)O [Azithromycin Dihydrate]	12.5 ± 0.38	0.58	0.09	-0.03	0.7	-0.14	-0.45	0.39	–	0.16	0.05	0.07	0.97	-0.75	-0.18	-0.48
COc1ccc(C2CNC(=O)C2)cc1OC1CCCC1 (stereo not drawn) [S- (+)-Rolipram]	–	-0.3	-0.9	-0.01	-0.73	-0.96	-0.87	-0.72	-0.33	-1.18	-0.58	-0.94	-0.99	-1.24	-1.15	1.36
